Luc counter – blocks Kinase-Glo luciferase, a counter-screen artifact; Kinase-Glo luciferase, ATP luminescence, 8 min; Potency, µM (titrated, usually from 38.3 µM), usual class: inhibitors; 200,000 tested, 0.28% active; AID 1379; also: nearly all actives have a fitted effect of over 60% in size
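Compounds were added to a substrate mix at pH 7.2 (50 mM imidazole, 10 uM ATP, within the enzyme's linear range), followed by Kinase-Glo detection reagent; luminescence was measured after 8 minutes at ambient temperature.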
ELG1 genotoxic – genotoxicity induction in ELG1-luciferase HEK293T cells; HEK293T ELG1-luciferase reporter, luminescence, 16 h; Potency, µM (highest dose often 46 µM), usual class: activators; 330,000 tested, 1.3% active; also: nearly all actives have a fitted effect of over 60% in size
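Step 1: seed 2,000 HEK293T ELG1-luciferase cells per well. Step 2: add compound or DMSO, incubate 16 hr at 37 °C. Step 3: ONE-Glo, 30 min at room temperature, read luminescence.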
Rab9 prom act – activators of Rab9 promoter; 320,000 tested, 2.8% active; Huh7 Rab9 promoter-luciferase reporter, luminescence, 24 h; Potency, µM (top dose mostly 9.22 µM), actives largely listed as activators; AID 485297; also: nearly all actives have a fitted effect of over 60% in size
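Stable Rab9-luc Huh7, 1500 cells/well, 2 h settle; cmpd in DMSO, 24 h, 37 °C/5% CO2; luciferase reagent 10 min RT; luminescence.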
SMN2 splice enh – SMN2 splice variant enhancement. Potency, µM (titrated, usually from 46.1 µM), usual class: activators. 210,000 tested, 2.8% active. HEK293 SMN2-luciferase splicing reporter, luminescence, 30-36 h; also: nearly all actives have a fitted effect of over 55% in size
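qHTS luciferase splicing reporter: luminescence rises when SMN2 exon 7 is included in transfected HEK293 cells. Compound exposure lasted 30-36 h at 37C, with 4.5 mM final sodium butyrate as control, followed by a ONE-Glo read.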
FLuc counter – counter-screen for miR-21 project: firefly luciferase inhibitors or activators; 360,000 tested, 6.9% active; AID 588342; purified FLuc, Km substrates, luminescence inhibition; P08659; Potency, µM (series often up to 57.5 µM), actives largely listed as inhibitors; also: nearly all actives have a fitted effect of over 55% in size
Target sequence (P08659 whole entry, looked up): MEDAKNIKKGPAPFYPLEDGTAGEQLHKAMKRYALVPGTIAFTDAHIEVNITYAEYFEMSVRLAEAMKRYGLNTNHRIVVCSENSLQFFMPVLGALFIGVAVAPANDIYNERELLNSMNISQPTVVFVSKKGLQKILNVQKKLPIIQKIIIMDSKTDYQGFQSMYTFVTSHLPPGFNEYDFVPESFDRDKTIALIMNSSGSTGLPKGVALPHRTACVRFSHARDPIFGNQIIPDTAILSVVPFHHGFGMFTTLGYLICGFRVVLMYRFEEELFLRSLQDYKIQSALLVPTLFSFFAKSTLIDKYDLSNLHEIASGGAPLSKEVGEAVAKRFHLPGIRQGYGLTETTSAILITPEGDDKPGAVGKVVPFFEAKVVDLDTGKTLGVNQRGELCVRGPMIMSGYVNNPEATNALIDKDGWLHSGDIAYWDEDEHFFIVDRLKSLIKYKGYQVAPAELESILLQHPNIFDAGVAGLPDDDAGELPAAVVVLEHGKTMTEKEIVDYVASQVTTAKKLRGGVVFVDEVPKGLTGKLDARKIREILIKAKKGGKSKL
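Biochemical qHTS of compounds, final roughly 60 µM downward over six points, against 10 nM purified firefly luciferase using Km concentrations of substrates (10 uM D-luciferin, 10 uM ATP) in Tris acetate pH 7.5 buffer; luminescence output.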
NPC1 prom act – activates the NPC1 promoter; Huh7 NPC1 promoter luciferase reporter, 24 h; AID 485313; 320,000 tested, 2.4% active; Potency, µM (highest dose often 9.22 µM), hits mostly activators; also: nearly all actives have a fitted effect of over 60% in size
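Huh7 cells stably carrying NPC1 promoter–luciferase, plated in Opti-MEM with 10% FBS for 2 h, were exposed to compound in DMSO for 24 h at 37 °C; luciferase reagent was added for 10 min and luminescence read.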
Numbers stand for hits; [ ] = dose if it differs, or a comment. Hits are enriched below; roughly 7.4% of the tested compounds scored in any of these assays. Calls follow the shape of the dose curve; as a rule, active = well fitted curve in the direction sought with a large enough effect; inconclusive = small, poorly fitted or top-dose-only effect, or another doubt; inactive = no such curve, though single readings can be large; an effect the other way counts as inactive or inconclusive.

CCCCCc1nnc(NC(=O)C2COc3ccccc3O2)s1 (stereo not given) was read as Luc counter inactive, ELG1 genotoxic inconclusive, Rab9 prom act inactive, SMN2 splice enh inactive, FLuc counter inconclusive and NPC1 prom act inactive.
For Cc1ccccc1NC(=O)c1cc2c(-c3ccccc3)nn(-c3ccccc3)c2s1 the results were SMN2 splice enh inactive and FLuc counter inactive.
`CCC(C)NC(=O)c1cc(-c2ccc3c(c2)OCO3)on1` (stereo not given) gave ELG1 genotoxic inconclusive, Rab9 prom act 0.45µM, FLuc counter 3.4µM and NPC1 prom act 0.89µM.
`COc1ccc(C2C(=O)N(C3CCC(C)CC3)CC(=O)N2C2CCCC2)cc1OC` (stereo not given) gave FLuc counter inactive.
Cn1cc(/C=C2\SC(=S)N(NC(=O)c3ccccc3)C2=O)c2ccccc21 was read as Luc counter inactive, ELG1 genotoxic inactive, Rab9 prom act inactive, SMN2 splice enh inactive, FLuc counter inconclusive and NPC1 prom act inactive.
For C=CCOc1ccc(/C=C(\C#N)C(=O)Nc2ccccn2)cc1OC the results were ELG1 genotoxic inactive, Rab9 prom act inactive, FLuc counter inactive and NPC1 prom act inactive.
Screening COc1ccccc1N1CCN(S(=O)(=O)c2c(C)sc3ncn(CC(=O)N(C)c4ccc(Cl)cc4)c(=O)c23)CC1 returned SMN2 splice enh inactive and FLuc counter inactive.
`COC(=O)c1ccc(C(NC(=O)OCc2ccccc2)/C(=C/[C@@H](C)C(=O)NCc2nc3ccccc3s2)c2cccnc2)cc1` (stereo not given in full) gave Luc counter inactive and SMN2 splice enh inactive.
CCN1C(=O)/C(=C2/C=CC=CN2C)SC1=S was read as Luc counter inactive, ELG1 genotoxic inactive, Rab9 prom act inactive, SMN2 splice enh inactive, FLuc counter inactive and NPC1 prom act inactive.
Screening CC(=O)Nc1ccc2c(c1)ncn2C returned Luc counter inactive, ELG1 genotoxic inactive, Rab9 prom act inactive, SMN2 splice enh inactive, FLuc counter inactive and NPC1 prom act inactive.
CN(C)c1ccc(CNc2nc3ccccc3s2)cc1 was read as ELG1 genotoxic 0.46µM, Rab9 prom act 0.25µM, FLuc counter 0.24µM and NPC1 prom act 0.1µM.
`COc1cccc2sc(NC(=O)c3ccc4c(c3)OCCO4)nc12` gave FLuc counter 0.953µM.
Screening COc1ccc(-n2nc(C(=O)NCC(=O)N3CCN(c4ccccc4F)CC3)c3ccccc3c2=O)cc1 returned ELG1 genotoxic inactive, Rab9 prom act inconclusive, FLuc counter 0.338µM and NPC1 prom act inconclusive.
`COc1cc(OC)cc(C(=O)N[C@H](C(=O)OCC(=O)c2ccc(F)cc2)C(C)C)c1` gave Luc counter inactive, ELG1 genotoxic inactive, Rab9 prom act inactive, SMN2 splice enh inactive, FLuc counter 11µM and NPC1 prom act inactive.
Screening C[n+]1c(/C=C/c2ccc(O)cc2)ccc2ccccc21 returned ELG1 genotoxic inactive, Rab9 prom act inactive, FLuc counter 13µM and NPC1 prom act inactive.
For CCN1CCN(CCC(=O)Nc2ccc(C)cc2)CC1 the results were ELG1 genotoxic inactive, Rab9 prom act inactive, FLuc counter inactive and NPC1 prom act inactive.
For Cc1cc(C(=O)COC(=O)c2ccc[nH]c2=O)c(C)n1-c1ccc(F)cc1 the results were Luc counter inactive, ELG1 genotoxic inconclusive, Rab9 prom act 0.35µM, SMN2 splice enh 5µM, FLuc counter 3.4µM and NPC1 prom act 0.56µM.
Screening Cc1ccc2ccc3cc(C(=O)N4CCN(c5ccccc5)CC4)nc3c2[nH]1 returned FLuc counter inactive.
`COc1ccccc1C(=O)Nc1nnc(SCC(=O)Nc2ccc3c(c2)oc2ccccc23)s1` gave Luc counter inactive, ELG1 genotoxic inconclusive, Rab9 prom act 2.8µM, SMN2 splice enh 22µM, FLuc counter 1.9µM and NPC1 prom act 4µM.
For NC(=O)C1CCN(c2nc(-c3ccccc3F)cs2)CC1 the results were ELG1 genotoxic inconclusive, Rab9 prom act 0.316µM, FLuc counter inconclusive and NPC1 prom act 0.794µM.
For COc1cc(NS(=O)(=O)c2ccc3c(c2)CC(C)N3C(=O)C2CCC2)cc(OC)c1OC (stereo not given) the results were FLuc counter inactive.
COc1ccc(NC(=O)CSC2CCCCC2)cc1 was read as Luc counter inactive, ELG1 genotoxic inconclusive, Rab9 prom act 3.5µM, SMN2 splice enh inactive, FLuc counter 12µM and NPC1 prom act 3.2µM.

Source: PubChem (National Center for Advancing Translational Sciences (NCATS))
